biological target: T1, FLI1 (Homo sapiens, UniProt Q01543 1-452); test: DAPPL (digital affinity profiling via proximity ligation, sequencing); 10 mM Tris-HCl pH 7.5, 50 mM NaCl, 1 mM DTT, 4% glycerol, room temperature, 30 min; GST-TFs on glutathione beads, 16-mer random dsDNA library, 0.1% formaldehyde crosslink after washing; high values mean tight binding; details: protein: recombinant; tags: N-terminal GST; dsDNA, one strand shown
T1 sequence: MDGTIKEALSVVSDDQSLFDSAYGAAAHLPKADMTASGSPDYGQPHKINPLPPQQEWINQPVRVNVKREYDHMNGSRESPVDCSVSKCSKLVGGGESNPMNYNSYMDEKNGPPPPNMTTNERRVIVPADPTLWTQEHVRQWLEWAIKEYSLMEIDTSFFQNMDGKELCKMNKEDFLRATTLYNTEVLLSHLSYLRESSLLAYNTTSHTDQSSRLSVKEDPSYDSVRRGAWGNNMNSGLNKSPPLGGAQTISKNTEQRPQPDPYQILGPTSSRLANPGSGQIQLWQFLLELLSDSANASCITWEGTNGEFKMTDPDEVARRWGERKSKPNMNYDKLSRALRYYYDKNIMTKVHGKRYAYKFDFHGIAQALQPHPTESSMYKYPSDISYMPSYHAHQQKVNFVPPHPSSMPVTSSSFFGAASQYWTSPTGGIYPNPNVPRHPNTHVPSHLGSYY
Procedure, shortened: (§1)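 Binding signal is defined as a hexamer's read frequency for one factor over its frequency for the tag-only sample. To obtain reads, GST-fused human transcription factors were expressed in yeast, captured on glutathione beads, barcoded with DNA and pooled with that sample. Pools met 200 nmole of a 16-mer random double-stranded DNA library in Tris/NaCl/DTT/glycerol buffer for 30 min at room temperature before washing, 0.1% formaldehyde crosslinking, proximity ligation (BsaI/T4 ligase, 1 h, 37 °C), PCR and Illumina NextSeq500 sequencing.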

Row | Sequence | binding signal
1 | GTCTAC | 1.09 fold enrichment (6-mer frequency, TF over GST control)
2 | GCCCCA | 1.06 fold enrichment (6-mer frequency, TF over GST control)
3 | CGCCCG | 1.28 fold enrichment (6-mer frequency, TF over GST control)
4 | AAGGCA | 1.02 fold enrichment (6-mer frequency, TF over GST control)
5 | TGGTGC | 1.12 fold enrichment (6-mer frequency, TF over GST control)
6 | CATACG | 1.05 fold enrichment (6-mer frequency, TF over GST control)
7 | AAGGGT | 1 fold enrichment (6-mer frequency, TF over GST control)
8 | TTGCCG | 1.2 fold enrichment (6-mer frequency, TF over GST control)
9 | ACATGG | 1.17 fold enrichment (6-mer frequency, TF over GST control)
10 | GTTGAT | 1.04 fold enrichment (6-mer frequency, TF over GST control)
11 | CATCCA | 1.01 fold enrichment (6-mer frequency, TF over GST control)
12 | ATGCCG | 1.12 fold enrichment (6-mer frequency, TF over GST control)
13 | CCGCTG | 1.13 fold enrichment (6-mer frequency, TF over GST control)
14 | ACCACC | 1.1 fold enrichment (6-mer frequency, TF over GST control)
15 | TGCCAA | 1.07 fold enrichment (6-mer frequency, TF over GST control)
16 | GCGCGC | 1 fold enrichment (6-mer frequency, TF over GST control)
17 | GTCCCA | 1.03 fold enrichment (6-mer frequency, TF over GST control)
18 | CCGATG | 1.07 fold enrichment (6-mer frequency, TF over GST control)
19 | CCATGC | 1.04 fold enrichment (6-mer frequency, TF over GST control)

Row | Sequence | binding signal
20 | GCTGCC | 1.13 fold enrichment (6-mer frequency, TF over GST control)
21 | TCAACA | 1.06 fold enrichment (6-mer frequency, TF over GST control)
22 | GTCTTG | 1.02 fold enrichment (6-mer frequency, TF over GST control)
23 | ACCACA | 1.05 fold enrichment (6-mer frequency, TF over GST control)
24 | TGGACC | 1.11 fold enrichment (6-mer frequency, TF over GST control)
25 | GCCCAC | 1.09 fold enrichment (6-mer frequency, TF over GST control)
26 | CGGCCT | 1.22 fold enrichment (6-mer frequency, TF over GST control)
27 | GGTTTT | 1.22 fold enrichment (6-mer frequency, TF over GST control)
28 | CCACCT | 1.16 fold enrichment (6-mer frequency, TF over GST control)
29 | TTGGTC | 1.16 fold enrichment (6-mer frequency, TF over GST control)
30 | GGGTTC | 1.06 fold enrichment (6-mer frequency, TF over GST control)
31 | ACGTTG | 1.14 fold enrichment (6-mer frequency, TF over GST control)
32 | CCACAC | 1.07 fold enrichment (6-mer frequency, TF over GST control)
33 | TGGTCA | 1.11 fold enrichment (6-mer frequency, TF over GST control)
34 | AGCAAC | 1 fold enrichment (6-mer frequency, TF over GST control)
35 | AAAGCG | 1.01 fold enrichment (6-mer frequency, TF over GST control)
36 | ATGGTG | 1.17 fold enrichment (6-mer frequency, TF over GST control)
37 | TGCTGC | 1.15 fold enrichment (6-mer frequency, TF over GST control)
38 | CATCGC | 1.08 fold enrichment (6-mer frequency, TF over GST control)

biological target: T2, ELK1 (Homo sapiens, UniProt P19419 1-428); test: as above; details: protein: recombinant; tags: N-terminal GST; dsDNA, one strand shown
T2 sequence: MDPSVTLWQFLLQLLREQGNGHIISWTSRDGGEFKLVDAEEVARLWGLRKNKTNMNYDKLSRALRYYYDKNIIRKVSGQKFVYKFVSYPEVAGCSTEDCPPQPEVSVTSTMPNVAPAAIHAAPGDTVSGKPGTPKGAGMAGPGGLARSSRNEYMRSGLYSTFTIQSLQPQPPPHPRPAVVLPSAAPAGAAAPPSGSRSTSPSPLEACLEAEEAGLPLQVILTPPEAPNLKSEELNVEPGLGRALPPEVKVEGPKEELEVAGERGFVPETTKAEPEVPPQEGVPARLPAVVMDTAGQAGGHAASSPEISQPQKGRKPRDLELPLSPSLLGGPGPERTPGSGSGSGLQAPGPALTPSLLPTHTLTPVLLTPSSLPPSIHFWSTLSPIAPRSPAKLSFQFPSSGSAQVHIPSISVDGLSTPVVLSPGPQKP
Procedure, shortened: as §1

Row | Sequence | binding signal
39 | GTCTAC | 1.08 fold enrichment (6-mer frequency, TF over GST control)
40 | GCCCCA | 1.04 fold enrichment (6-mer frequency, TF over GST control)
41 | CGCCCG | 1.2 fold enrichment (6-mer frequency, TF over GST control)
42 | AAGGCA | 1.05 fold enrichment (6-mer frequency, TF over GST control)
43 | TGGTGC | 1.14 fold enrichment (6-mer frequency, TF over GST control)
44 | CATACG | 1.01 fold enrichment (6-mer frequency, TF over GST control)
45 | AAGGGT | 1.01 fold enrichment (6-mer frequency, TF over GST control)
46 | TTGCCG | 1.14 fold enrichment (6-mer frequency, TF over GST control)
47 | ACATGG | 1.13 fold enrichment (6-mer frequency, TF over GST control)
48 | GTTGAT | 1.12 fold enrichment (6-mer frequency, TF over GST control)
49 | CATCCA | 1.06 fold enrichment (6-mer frequency, TF over GST control)
50 | ATGCCG | 1.13 fold enrichment (6-mer frequency, TF over GST control)
51 | CCGCTG | 1.03 fold enrichment (6-mer frequency, TF over GST control)
52 | ACCACC | 1.08 fold enrichment (6-mer frequency, TF over GST control)
53 | TGCCAA | 1.11 fold enrichment (6-mer frequency, TF over GST control)
54 | GCGCGC | 1.11 fold enrichment (6-mer frequency, TF over GST control)
55 | GTCCCA | 1.14 fold enrichment (6-mer frequency, TF over GST control)
56 | CCGATG | 1.1 fold enrichment (6-mer frequency, TF over GST control)

Row | Sequence | binding signal
57 | CCATGC | 1.1 fold enrichment (6-mer frequency, TF over GST control)
58 | GCTGCC | 1.08 fold enrichment (6-mer frequency, TF over GST control)
59 | TCAACA | 1.13 fold enrichment (6-mer frequency, TF over GST control)
60 | GTCTTG | 1.02 fold enrichment (6-mer frequency, TF over GST control)
61 | ACCACA | 1.1 fold enrichment (6-mer frequency, TF over GST control)
62 | TGGACC | 1.03 fold enrichment (6-mer frequency, TF over GST control)
63 | GCCCAC | 1.18 fold enrichment (6-mer frequency, TF over GST control)
64 | CGGCCT | 1.15 fold enrichment (6-mer frequency, TF over GST control)
65 | CCACCT | 1.12 fold enrichment (6-mer frequency, TF over GST control)
66 | TTGGTC | 1.17 fold enrichment (6-mer frequency, TF over GST control)
67 | GGGTTC | 1.02 fold enrichment (6-mer frequency, TF over GST control)
68 | ACGTTG | 1.11 fold enrichment (6-mer frequency, TF over GST control)
69 | CCACAC | 1.07 fold enrichment (6-mer frequency, TF over GST control)
70 | TGGTCA | 1 fold enrichment (6-mer frequency, TF over GST control)
71 | AGCAAC | 1.03 fold enrichment (6-mer frequency, TF over GST control)
72 | ATGGTG | 1.27 fold enrichment (6-mer frequency, TF over GST control)
73 | TGCTGC | 1.15 fold enrichment (6-mer frequency, TF over GST control)
74 | CATCGC | 1.13 fold enrichment (6-mer frequency, TF over GST control)

biological target: T3, GABPA (Homo sapiens, UniProt Q06546 1-454); test: as above; details: protein: recombinant; tags: N-terminal GST; dsDNA, one strand shown
T3 sequence: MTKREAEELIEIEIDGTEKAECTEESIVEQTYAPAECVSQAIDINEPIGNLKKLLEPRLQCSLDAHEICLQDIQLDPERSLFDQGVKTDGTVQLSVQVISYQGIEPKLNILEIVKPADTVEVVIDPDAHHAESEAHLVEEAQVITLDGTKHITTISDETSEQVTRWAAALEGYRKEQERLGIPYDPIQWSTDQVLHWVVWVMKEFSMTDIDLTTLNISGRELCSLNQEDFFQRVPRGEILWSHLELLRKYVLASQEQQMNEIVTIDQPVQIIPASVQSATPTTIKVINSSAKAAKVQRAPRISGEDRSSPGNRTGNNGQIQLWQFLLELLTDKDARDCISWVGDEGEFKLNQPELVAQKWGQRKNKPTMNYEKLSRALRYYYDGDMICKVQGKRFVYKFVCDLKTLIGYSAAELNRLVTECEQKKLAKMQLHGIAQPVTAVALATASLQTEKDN
Procedure, shortened: as §1

Row | Sequence | binding signal
75 | GTCTAC | 1.08 fold enrichment (6-mer frequency, TF over GST control)
76 | CGCCCG | 1.07 fold enrichment (6-mer frequency, TF over GST control)
77 | AAGGCA | 1.03 fold enrichment (6-mer frequency, TF over GST control)
78 | TGGTGC | 1.1 fold enrichment (6-mer frequency, TF over GST control)
79 | CATACG | 1.03 fold enrichment (6-mer frequency, TF over GST control)
80 | AAGGGT | 1.01 fold enrichment (6-mer frequency, TF over GST control)
81 | TTGCCG | 1.16 fold enrichment (6-mer frequency, TF over GST control)
82 | ACATGG | 1.15 fold enrichment (6-mer frequency, TF over GST control)
83 | GTTGAT | 1.12 fold enrichment (6-mer frequency, TF over GST control)
84 | ATGCCG | 1.09 fold enrichment (6-mer frequency, TF over GST control)
85 | CCGCTG | 1.02 fold enrichment (6-mer frequency, TF over GST control)
86 | ACCACC | 1.14 fold enrichment (6-mer frequency, TF over GST control)
87 | TGCCAA | 1.06 fold enrichment (6-mer frequency, TF over GST control)
88 | GCGCGC | 1.05 fold enrichment (6-mer frequency, TF over GST control)
89 | GTCCCA | 1.11 fold enrichment (6-mer frequency, TF over GST control)
90 | CCGATG | 1.18 fold enrichment (6-mer frequency, TF over GST control)

Row | Sequence | binding signal
91 | CCATGC | 1.09 fold enrichment (6-mer frequency, TF over GST control)
92 | GCTGCC | 1.18 fold enrichment (6-mer frequency, TF over GST control)
93 | TCAACA | 1.11 fold enrichment (6-mer frequency, TF over GST control)
94 | GTCTTG | 1.11 fold enrichment (6-mer frequency, TF over GST control)
95 | TGGACC | 1.09 fold enrichment (6-mer frequency, TF over GST control)
96 | GCCCAC | 1.06 fold enrichment (6-mer frequency, TF over GST control)
97 | CGGCCT | 1.16 fold enrichment (6-mer frequency, TF over GST control)
98 | GGTTTT | 1.2 fold enrichment (6-mer frequency, TF over GST control)
99 | CCACCT | 1.1 fold enrichment (6-mer frequency, TF over GST control)
100 | TTGGTC | 1.11 fold enrichment (6-mer frequency, TF over GST control)
101 | GGGTTC | 1.01 fold enrichment (6-mer frequency, TF over GST control)
102 | ACGTTG | 1.05 fold enrichment (6-mer frequency, TF over GST control)
103 | CCACAC | 1.1 fold enrichment (6-mer frequency, TF over GST control)
104 | TGGTCA | 1.17 fold enrichment (6-mer frequency, TF over GST control)
105 | AGCAAC | 1.06 fold enrichment (6-mer frequency, TF over GST control)
